The whole screen tested about 2,300 compounds, of which about 790 (34%) were called active. The rule behind the calls is not given here. The list shows a part of the results. Results with a measured potency or affinity are listed apart.
Assay: THP-1 cell cytotoxicity, dose response, cytotoxicity control for non-replicating M. tuberculosis project (AID 489025)
Conditions: THP-1 cell viability; series mostly up to 40 µM
In the case of `Clc1ccc(SCCCCn2ccnc2)cc1`, the outcome is reported as “inactive”. With `O=C(O)c1ccc(NS(=O)(=O)/C=C/c2ccccc2)cc1O` the outcome was “inactive”. For `Cc1cc(C)cc(NC(=O)COC(=O)CC2CCCC2)c1`, the outcome was “inactive”. For `O=C(COc1ccc(Nc2ccccc2)cc1)OCC(=O)N1CCCCC1`, the outcome was “inactive”. In the case of `COc1cccc(CC2(CO)CCCN(Cc3sc(N4CCCC4)nc3Cl)C2)c1` (stereo not drawn), the outcome is reported as “inactive”. For `O=C(COc1ccc(Cl)cc1)Nc1ccc(Cl)cn1`, the outcome was “inactive”. With `CCCc1nnc(-c2ccc(OC)cc2)o1` the outcome was “inactive”. In the case of `c1ccc(-c2n[nH]c(-c3ccccn3)n2)nc1`, the outcome is reported as “inactive”. For `O=C(COc1ccc(Cl)cc1)Nc1ccccc1Cl`, the outcome was “inactive”. In the case of `CC(C)(C)OC(=O)NCCc1nnc(S(=O)(=O)Cc2ccc(Cl)cc2Cl)o1`, the outcome is reported as “inactive”. With `OCC#CCSc1nnc(-c2ccc(Br)cc2)o1` the outcome was “inactive”. With `Cc1cccc(NCc2nnc(-c3ccccc3)o2)c1C` the outcome was “inactive”. For `O=C(CCSc1ccccn1)c1ccccc1`, the outcome was “inactive”. In the case of `CCOc1ccc(-c2ccc(SCC)nn2)cc1`, the outcome is reported as “inactive”. For `O=C(NC1CCCC1)c1nc2c(nnn2Cc2cccc(Cl)c2)c(=O)[nH]1`, the outcome was “inactive”. With `CC(C)(C)c1ccc(OCCC(=O)OCC(=O)NC2CCCCC2)cc1` the outcome was “inactive”. In the case of `CC(C)(C)c1ccc(-c2nc(C#N)c(NCCCn3ccnc3)o2)cc1`, the outcome is reported as “inactive”. In the case of `N#Cc1nc(-c2cccs2)oc1NCCc1ccccc1`, the outcome is reported as “inactive”. For `CCOCCOC(=O)COc1ccc2c(-c3ccccc3)cc(=O)oc2c1`, the outcome was “inactive”. With `CCc1nnc(NC(=O)CN2CCN(Cc3ccc(F)cc3)CC2)s1` the outcome was “inactive”. With `Cc1ccc2nc(NC(=O)COC(=O)c3ccc(Br)o3)sc2c1` the outcome was “inactive”. In the case of `CC1CCN(C(=O)COC(=O)CCc2c[nH]c3ccccc23)CC1`, the outcome is reported as “inactive”. In the case of `O=C1/C(=C/c2cccs2)COc2ccccc21`, the outcome is reported as “inactive”. With `COc1ccc2c3c(cccc13)OCC2=O` the outcome was “inactive”. With `O=C(c1ccco1)N1CCN(c2ccc(F)cc2)CC1` the outcome was “inactive”. In the case of `O=S(=O)(NCc1cccnc1)c1ccc(Cl)c(Cl)c1Cl`, the outcome is reported as “inactive”. With `Cc1cc(C=C2C(=O)NC(=S)NC2=O)c(C)n1C1CCCC1` the outcome was “inactive”. For `CCCn1nnnc1NCc1ccc(CC)cc1`, the outcome was “inactive”. In the case of `CCCCCCCC(=O)NNC(=O)c1ccc(F)cc1`, the outcome is reported as “inactive”. In the case of `O=C(N/N=C/C=C/c1ccccc1)c1ccccn1`, the outcome is reported as “inactive”. For `CCCCCCCC(=O)N/N=C(/C)c1c(O)cc(C)oc1=O`, the outcome was “inactive”. For `CCc1ccc(/C=N/NC(=O)c2ccccn2)cc1`, the outcome was “inactive”. For `Cc1ccc(NCCC(=O)c2cccs2)cc1`, the outcome was “inactive”. With `Cc1ccc(-c2noc(CCCC(=O)Nc3cccnc3)n2)cc1` the outcome was “inactive”. In the case of `CCCCn1nnc(NC(=O)COc2ccc(Cl)c(C)c2)n1`, the outcome is reported as “inactive”. In the case of `CCCOC(=O)c1ccc(NC(=O)c2ccccc2OC)cc1`, the outcome is reported as “inactive”. In the case of `CN1CCC(O)(c2ccc(Cl)cc2)C(C(=O)c2ccc(Cl)cc2)C1` (stereo not drawn), the outcome is reported as “inactive”. For `CCN(CC)S(=O)(=O)c1ccc(C(=O)OCn2nnc3ccccc3c2=O)cc1`, the outcome was “inactive”. In the case of `C/C(=N\NC(=O)c1ccco1)c1cc(Cl)sc1Cl`, the outcome is reported as “inactive”. For `C=C1Cn2c(nnc2-c2ccc(Cl)cc2)S1`, the outcome was “inactive”. For `O=C(COc1ccccc1)NC1CCCCC1`, the outcome was “inactive”. For `Cc1ccc2nc(C)c3c(c2c1)COC3`, the outcome was “inactive”. For `O=C(OCn1nnc2ccccc2c1=O)C1CCCCC1`, the outcome was “inactive”. With `CCOC(=O)COc1ccc2c(c1)C(=O)CC1(CCCCC1)O2` the outcome was “inactive”. In the case of `CCOc1ccc(NC(=O)CCNC(=O)c2ccc(Br)cc2)cc1`, the outcome is reported as “inactive”. With `O=C(c1ccc(-c2ccc([N+](=O)[O-])cc2)o1)N1CCN(S(=O)(=O)c2cccs2)CC1` the outcome was “inactive”. With `CC1CCN(C(=O)c2ccc(-c3ccccc3Cl)o2)CC1` the outcome was “inactive”. For `O=C(COc1cccc2ccccc12)Nc1nc2ccccc2[nH]1`, the outcome was “inactive”. With `CCCN(Cc1nnc(-c2ccccc2Cl)o1)C(=O)c1cc([N+](=O)[O-])cc([N+](=O)[O-])c1` the outcome was “inactive”. In the case of `COc1ccc(CCOC(=O)c2ccc(N)c([N+](=O)[O-])c2)cc1`, the outcome is reported as “inactive”. With `Cc1ccc(OCC(=O)Nc2ccc([N+](=O)[O-])cc2)cc1` the outcome was “inactive”. In the case of `COc1ccc(C(=O)COC(=O)COc2ccc(C)c(C)c2)cc1`, the outcome is reported as “inactive”. In the case of `CC(C)CN(Cc1c(O)ccc2ccccc12)CC(C)C`, the outcome is reported as “inactive”. In the case of `Cn1c(=O)c2c(=O)cc(NNC(=O)CC#N)[nH]c2n(C)c1=O`, the outcome is reported as “inactive”. With `O=C(C/C=N\OCc1ccc([N+](=O)[O-])cc1)Nc1ccccc1` the outcome was “inactive”. With `CN(CC(=O)Nc1ccc(Cl)cc1)C1CCCCC1` the outcome was “inactive”. In the case of `Cc1ccc(CO/N=C/c2c(O)cc(C)oc2=O)cc1`, the outcome is reported as “inactive”. For `Cc1cc(C)n2nc(S(=O)(=O)Nc3c(Cl)cccc3Cl)nc2n1`, the outcome was “inactive”. In the case of `CS(=O)(=O)Nc1cccc2cccnc12`, the outcome is reported as “inactive”. With `CCSc1nc(O)c(C2OC(=O)c3c2ccc(OC)c3OC)c(=O)n1-c1ccccc1` (stereo not drawn) the outcome was “inactive”. In the case of `COc1cc(/C=C/c2ccc3c([N+](=O)[O-])cccc3n2)ccc1OCC(=O)O`, the outcome is reported as “inactive”. In the case of `COc1cc(C=O)ccc1OCCCCOc1ccccc1[N+](=O)[O-]`, the outcome is reported as “inactive”. For `C=CCN(CC=C)CC(=O)Nc1ccc(S(N)(=O)=O)cc1`, the outcome was “inactive”. For `O=C(OCc1ccc([N+](=O)[O-])cc1)c1ccc2ccccc2n1`, the outcome was “inactive”. In the case of `N#CC(C(=O)Nc1ccccc1)=C1Nc2ccccc2N1`, the outcome is reported as “inactive”. In the case of `CSCCC(=O)N1CCCC(CNC(=O)c2ccc(-c3ccccc3)cc2)C1` (stereo not drawn), the outcome is reported as “inactive”. In the case of `Cc1[nH]n(S(=O)(=O)Cc2ccccc2)c(=O)c1N=Nc1ccccc1Cl`, the outcome is reported as “inactive”. With `O=C(NN=C(Cc1ccccc1)Cc1ccccc1)c1ccncc1` the outcome was “inactive”. For `O=C(N/N=C/C=C/c1ccccc1)c1ccncc1`, the outcome was “inactive”. With `CN1/C(=C\C=N\NC(=O)c2cccnc2)C(C)(C)c2ccccc21` the outcome was “inactive”. In the case of `CCOC(=O)N1CCC(NC(=O)C2CCN(c3nc(-c4ccc(OC)cc4)no3)CC2)CC1`, the outcome is reported as “inactive”. In the case of `CCOC(=O)C1CCCN(Cc2nc(Cc3ccccc3Cl)no2)C1` (stereo not drawn), the outcome is reported as “inactive”. In the case of `CCCNC(=O)OCC12CC3CC(CC(C3)C1)C2`, the outcome is reported as “inactive”. With `O=C(CCCOc1ccccc1)OCn1nnc2ccccc2c1=O` the outcome was “inactive”. With `COc1ccccc1N1CCN(C(=O)CCn2c(=O)[nH]c3ccsc3c2=O)CC1` the outcome was “inactive”. For `Cc1ccc(C(=O)COC(=O)c2cccs2)cc1`, the outcome was “inactive”. In the case of `Cc1ccc(C(=O)CCC2CCCC2=O)cc1` (stereo not drawn), the outcome is reported as “inactive”. In the case of `COc1ccc(-c2[nH]ncc2CN2CCCCCCC2)c(OC)c1`, the outcome is reported as “inactive”. For `O=C(Nc1ccc(F)cc1F)c1cc2ccccc2oc1=O`, the outcome was “inactive”. With `CC(C)Cc1cc(C(=O)Nc2ccc(F)cc2F)no1` the outcome was “inactive”. In the case of `CCCNC(=O)NC(=O)COc1ccc(-c2ccc(C#N)cc2)cc1`, the outcome is reported as “inactive”. In the case of `O=C(COc1ccc(-c2ccccc2)cc1)Nc1cccnc1`, the outcome is reported as “inactive”. With `O=C(NC(=S)Nc1ccc(F)cc1)C1CCCCC1` the outcome was “inactive”. With `CC1=CN2C(=N)/C(=C/c3ccc([N+](=O)[O-])o3)C(=O)N=C2S1` the outcome was “inactive”. With `CN(/N=C/c1ccc([N+](=O)[O-])o1)c1ccccc1` the outcome was “inactive”. For `CC(C)[C@H](NC(=O)c1ccc(Br)cc1)C(=O)NC1CCCCC1`, the outcome was “inactive”. In the case of `COc1ccc(CCNc2nc(-c3ccccn3)cs2)cc1OC`, the outcome is reported as “inactive”. With `c1ccc(Nc2nc(-c3ccccn3)cs2)cc1` the outcome was “inactive”. In the case of `CN1CCN(c2cc3c(cc2F)c(=O)c(C(=O)O)cn3CCF)CC1`, the outcome is reported as “inactive”. For `S=C1NC2(CCCC2)N=C1c1ccccc1`, the outcome was “inactive”. For `CCOC(=O)c1csc(-c2snnc2C)n1`, the outcome was “inactive”. With `COc1ccc(COC(=O)CCNC(=O)c2ccc(Cl)cc2)cc1` the outcome was “inactive”. For `COC(=O)COc1cccc(NC(=O)c2ccc(Cl)cc2)c1`, the outcome was “inactive”. With `CNC(=O)COC(=O)c1ccc(-c2nc3ccccc3s2)s1` the outcome was “inactive”. For `CC(C)N1CCc2c(sc(NC(=O)CCS(=O)(=O)c3ccccc3)c2C#N)C1`, the outcome was “inactive”. In the case of `O=C(COc1ccc2ccccc2c1)NNC(=O)c1cccs1`, the outcome is reported as “inactive”. For `Cc1cc(Cl)ccc1OCCCC(=O)NO`, the outcome was “inactive”. With `Clc1cccc(CNCCNCc2cccc(Cl)c2)c1` the outcome was “inactive”. For `CC(Cc1cccs1)NC(=O)c1cccc(Cl)c1` (stereo not drawn), the outcome was “inactive”. In the case of `Cc1ccc(NC(=O)COc2ccc3c(c2)CCC3)nc1`, the outcome is reported as “inactive”. With `CCOC(=O)COc1cc(O)c2c(=O)cc(-c3ccccc3)oc2c1` the outcome was “inactive”. In the case of `COc1ccc(N2C(=O)C(F)(F)C2c2cccc(F)c2)cc1` (stereo not drawn), the outcome is reported as “inactive”. In the case of `Cc1cc(C(=O)N/N=C/c2cccc(Cl)c2Cl)no1`, the outcome is reported as “inactive”. With `NC(=O)N/N=C\c1cc(Br)ccc1O` the outcome was “inactive”. With `COC(=O)COc1cccc(/C=N/NC(=O)CCSc2ccccc2)c1` the outcome was “inactive”. In the case of `COCCNC(=O)CC(=O)N/N=C/c1cccc(C(=O)OC)c1`, the outcome is reported as “inactive”. For `Clc1ccccc1CSc1nnc([C@@H]2CCCN2)o1`, the outcome was “inactive”. In the case of `O=C(COC(=O)CCc1c[nH]c2ccccc12)Nc1ccc([N+](=O)[O-])cc1`, the outcome is reported as “inactive”. In the case of `CC1N(C)c2cccc3cccc(c23)N1C`, the outcome is reported as “inactive”. In the case of `COC(=O)c1cccc(COC(=O)c2cc3ccccc3oc2=O)c1`, the outcome is reported as “inactive”. In the case of `Cc1cc(Cl)ccc1NNC(=O)c1c(C)noc1C`, the outcome is reported as “inactive”. In the case of `O=C(NN=C1C2CC3CC1CC(Cl)(C3)C2)c1cccs1`, the outcome is reported as “inactive”. With `Clc1cccc(/C=N\Nc2nccs2)c1` the outcome was “inactive”. With `O=C(N/N=C/C=C/c1ccccc1[N+](=O)[O-])c1ccncc1` the outcome was “inactive”. In the case of `O=C(COc1ccccc1)NNc1nc2ccccc2s1`, the outcome is reported as “inactive”. In the case of `O=C(NNc1nc2ccccc2s1)Nc1ccc(F)cc1`, the outcome is reported as “inactive”. For `O=[N+]([O-])c1cc(N=Nc2ccc3ccccc3c2)ccc1O`, the outcome was “inactive”. For `Cc1cccc(N2CCN(Cc3ccc([N+](=O)[O-])o3)CC2)c1C`, the outcome was “inactive”. With `CCCCOC(=O)c1ccc(NC(=O)c2nn(C)cc2Br)cc1` the outcome was “inactive”. With `O=C(N/N=C/c1ccc[nH]1)c1ccncc1` the outcome was “inactive”. In the case of `O=C1NCC(O)=C1C=Nc1ccccc1O`, the outcome is reported as “inactive”. In the case of `Cc1[nH]nc2c1C(c1ccc(-c3ccc(Cl)cc3)o1)C(C#N)=C(N)O2` (stereo not drawn), the outcome is reported as “inactive”. With `Cc1ccc(NCCC(=O)c2cccs2)cc1Cl` the outcome was “inactive”.

Source: PubChem BioAssay AID489025 (Southern Research Specialized Biocontainment Screening …, 2010)
